# The sample as a whole holds a higher share of hits than the screen did.
# TTR transcr act = increases transthyretin transcription | activation, % at 16.7 µM | SH-SY5Y TTR promoter Gaussia luciferase, luminescence; 100% = recombinant luciferase protein wells | 1.3% of 92,000 active | AID 1117267;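 active = activation above the mean of all tested compounds plus 3 SD, cut at about 9.5% in these data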;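 note: cells exposed to compounds for one day before reading; 0% = median of all test compound wells on the plate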
# HuH7 TTR inh = decreases TTR transcription in HuH7 cells in activator counter-screen; shares compounds with TTR transcr act; HuH7 TTR promoter-Gaussia luciferase reporter, luminescence; inhibition, % at 16.7 µM; 4% of 1,100 active;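 active = average inhibition above the solvent-only control wells' mean plus 3 SD, cut at about 15% in these data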;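 note: 0% = cells with DMSO only and 100% = cells with inhibitor control FD; inhibitors lower well luminescence so higher value means more inhibition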
# TTR act confirm = confirmation of human transthyretin transcription activators. shares compounds with TTR transcr act. SHSY5Y TTR promoter Gaussia luciferase, luminescence; 100% = purified Lucia enzyme wells, no cells. activation, % at 16.7 µM. 1,100 tested, under 10 active. AID 1117280;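 active = mean activation above a set limit taken from the earlier primary screen, cut at about 11% in these data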;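 note: 0% = DMSO-treated cells and 100% = recombinant Lucia luciferase without cells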
# * marks the source's active call; other numbers are inactive results.
SMILES,TTR transcr act,others
O=C(COc1ccc(F)cc1)Nc1nnc(S(=O)(=O)N2CCCC2)s1,-3,
COc1cccc(-c2cc(C(=O)N3CCN(C(=O)c4ccco4)CC3)[nH]n2)c1,9,
CC(C)Cn1c(SC(C)C(=O)Nc2ccc(N3CCOCC3)cc2)nc2ccccc21 (configuration not stated),-2,
Cc1cc(C)nc(N2CCC(C(=O)NC3CC3)CC2)n1,3,
c1ccc(CNc2ncnc3c2cnn3-c2ccccc2)cc1,1,
C=CCCC(=O)N[C@H]1CC[C@@]23CCCN2C(=O)CCC[C@H]3[C@H]1CCC,1,
Cn1c(CCc2ccccc2)nnc1SCC(=O)N1CCOCC1,1,
CCC1(C)Cc2ccccc2C(=O)N1 (configuration not stated),-2,
CCn1c(SCC(=O)NCc2ccccc2)nc2nc3c(cc2c1=O)CCCC3,-1,
COc1cccc(Sc2cc(N3CCOCC3)nc(-c3ccccc3)n2)c1,-2,
COc1ccc(NC(=O)CSc2nc(N)c(NC(=O)c3ccccc3F)c(=O)[nH]2)cc1,-1,
COC(=O)c1ccc(NC(=O)CSc2nnc(C)n2-c2ccccc2)cc1,0,
CCOC(=O)N1CCC(N2CCCC(C(=O)c3ccccc3OC)C2)CC1 (configuration not stated),1,
CCCCn1nc2cc(C(=O)N(CC)c3ccc(OC)cc3)ccc2c1OCC,13*,HuH7 TTR inh=-7;TTR act confirm=0
Cc1ccc(OCc2cc(C(=O)N3CCCC3)no2)cn1,-1,
Cc1cc(C)n(CC(=O)c2ccccc2)c(=O)c1C#N,16*,HuH7 TTR inh=-7;TTR act confirm=0
C=CCN1C=C(C(=O)OCC)C(=O)CC1,0,
CC1CN(Cc2ccccc2)c2nc3c(c(=O)n(CC(N)=O)c(=O)n3C)n2C1 (configuration not stated),13*,HuH7 TTR inh=19*;TTR act confirm=-1
Cc1ccc(N/C=C2\CCCCC2=O)nc1,9.9*,HuH7 TTR inh=-9;TTR act confirm=0
Cc1nc(C(=O)NNC(=O)Nc2ccc(Cl)cc2)cs1,4,
COCCCNC(=O)C[C@H]1C[C@@]2(C(=O)OC)C(=C[C@H](COCc3ccccc3)O[C@@H]2C)N(Cc2ccco2)C1=O,0,
COc1ccc(C(CC(=O)O)NC(=O)c2cc3cc(Br)ccc3oc2=O)cc1OC (configuration not stated),-2,
O=C(Cc1ccc2c(c1)OCCO2)Nc1ccc(Cl)c(S(=O)(=O)N2CCOCC2)c1,-3,
O=C(O)CSc1cnc2ccccc2n1,8,
COc1ccc(C(=O)NCCCN(C)CCCNC(=O)c2ccc(OC)cc2)cc1,-1,
SMILES,TTR transcr act,others
Cc1cc(C(F)F)n2nc(C(=O)O)nc2n1,0,
O=S1(=O)c2c(cccc2N2CCC[C@@H]2CO)O[C@@H]2CCN1C2,0,
CCCSc1nnc(NC(=O)c2ccco2)s1,2,
CCC(CO)Oc1cc(NCc2cc(C)cc(C)c2)c2ncn(C(C)C)c2c1 (configuration not stated),11*,HuH7 TTR inh=-23;TTR act confirm=-1
CCC(C)C(CO)NCCCn1cnc2c(OC)ncnc21 (configuration not stated),1,
O=C(CSc1oc(-c2ccco2)nc1S(=O)(=O)c1ccccc1)NCC1CCCO1 (configuration not stated),12*,HuH7 TTR inh=-7;TTR act confirm=0
O=C(NCc1ccccc1Br)c1ccco1,4,
COc1ccccc1N1CC(C(=O)OCC(=O)Nc2c(C)cccc2C)CC1=O (configuration not stated),0,
CCC(C)[C@H](NC(=O)N1CC(=O)Nc2ccccc21)C(=O)N[C@@H](Cc1c[nH]c2ccccc12)C(=O)O (some centres not stated),12*,HuH7 TTR inh=-22;TTR act confirm=0
O=C(CN1C(=O)C2CC=CCC2C1=O)N1CCN(c2ccc([N+](=O)[O-])cc2)CC1 (configuration not stated),-1,
C=CCn1c(=O)c2c(nc3n2CC(C)CN3Cc2ccccc2)n(C)c1=O (configuration not stated),11*,HuH7 TTR inh=16*;TTR act confirm=-1
CCSc1nc2ccccc2n1S(=O)(=O)c1ccccc1,30*,HuH7 TTR inh=4;TTR act confirm=0
COc1ccccc1NS(=O)(=O)c1cc(NC(=O)c2cc(F)c(F)c(F)c2F)ccc1N1CCOCC1,27*,HuH7 TTR inh=9;TTR act confirm=-1
Cc1ccsc1CNC12CC3CC(CC(C3)C1)C2,9.7*,HuH7 TTR inh=-8;TTR act confirm=1
COc1cc(C(O)c2nc(-c3cccc(C#N)c3)cs2)ccc1F (configuration not stated),1,
O=c1c(Cc2c(F)cccc2Cl)c(O)ccn1C1CC1,0,
CC1=C(C(=O)Nc2ccc(C(=O)NCCCN3CCCCC3)cc2)SCCO1,1,
CCCNC(=O)c1ccc(N2CCC3(CC2)CC(c2ccccc2)=NO3)c(NC(=O)c2ccco2)c1,19*,HuH7 TTR inh=19*;TTR act confirm=-2
CCOC(=O)N/N=C\c1sccc1C,-1,
COC(=O)[C@]12C[C@H](CC(=O)NCC34CC5CC(CC(C5)C3)C4)C(=O)N(Cc3cccc4ccccc34)C1=C[C@H](COCc1ccccc1)O[C@@H]2C,1,
COc1ccccc1Nc1nnc(SCC(=O)Nc2cc(C)on2)s1,10,
COc1ccc(C(=O)n2c(SC)nc3cc4c(cc32)OCCO4)cc1,-1,
COc1ccc(NC(=O)C2CCCN2S(=O)(=O)c2ccc3c(c2)C(C)(C)C(=O)N3C)cc1 (configuration not stated),7,
O=C(CSc1nnc2ccccn12)NCCc1ccc(Cl)cc1,1,
Cc1ccccc1NC(=O)c1ccccn1,-1,
SMILES,TTR transcr act,others
CCOC(=O)[C@@H]1CSCCS(=O)(=O)N1C(=O)[C@H](C)NC(=O)OC(C)(C)C,4,
Cc1ccccc1NC(=O)C12CC3CCC1(C)C3(C)CO2 (configuration not stated),14*,HuH7 TTR inh=-15;TTR act confirm=0
Cn1c(=O)c2c(nc(SCCN3CCOCC3)n2C)n(C)c1=O,-1,
Cc1ccc(NC(=O)CSc2nc3ccccc3c(=O)[nH]2)cc1[N+](=O)[O-],1,
CCOC(=O)[C@H]1[C@H]2COc3ccc(Br)cc3[C@@H]2N2C(=O)N(c3ccc(F)cc3)C(=O)[C@@]12C,-2,
CCC(C)NC(=O)Cn1c(-c2ccccc2)cc(C(C)=O)c1C (configuration not stated),7,
COc1cccc2cc(C(C)N(CCCN3CCOCC3)C(=S)Nc3c(C)cccc3C)oc12 (configuration not stated),1,
CC(=O)CC(=O)Nc1ccc2ccccc2c1,-1,
CCCn1c(C(C)Nc2nc(-c3ccc(OC)cc3)cs2)nc2ccccc21 (configuration not stated),7,
COc1cccc(CNS(=O)(=O)c2cc(Br)ccc2Br)c1OC,4,
COc1ccc(NC(=O)c2cc(-c3ccc(OC)c(OC)c3)on2)cc1OC,0,
O=C(Cc1ccccc1)NN1C(=O)C2C3C=CC(C4CC34)C2C1=O (configuration not stated),10*,HuH7 TTR inh=-13;TTR act confirm=-1
Cc1ccccc1C(=O)N1CCC2CC1c1cc(-c3ccc(F)cc3)ccc12 (configuration not stated),-1,
Fc1ccc(-c2nc3c4ccccc4ccn3c2Cc2cccc(Cl)c2)cc1,1,
Cn1nc(C(C)(C)C)cc1N1C(=O)CCC1(C)C(=O)NCc1ccccc1 (configuration not stated),0,
